SNCA expr inhib = SNCA gene expression inhibition. HEK-293 SNCA-luciferase knock-in, luminescence, 24 h. Potency, µM (doses to about 57.2 µM), for inactives: at the highest dose activity change, negative = inhibition, most hits filed as inhibitors. actives 0.17% (n = 140,000);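 also: potency is read from the fitted curve at half-maximal effect; plate controls were DMSO cells for no effect and cell-free wells for full effect; nearly all actives have a fitted effect of over 45% in size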
HEK293 viab = cell viability loss counter-screen | AID 1671193 | Potency, µM (top dose mostly 57.1 µM), inactives show top-dose activity change, negative = cytotoxicity, actives largely listed as cytotoxic | actives 0.12% (n = 150,000) | HEK-293-SNCA-luc viability, GF-AFC fluorescence, 24 h;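 also: potency is read from the fitted curve at half-maximal effect; 0% = DMSO-treated cells and -100% = medium-only wells without cells; nearly all actives have a fitted effect of over 30% in size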
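Cytotoxicity counterscreen: after 24 h compound treatment of genome-edited SNCA-luciferase HEK-293 cells, live-cell protease substrate GF-AFC read by fluorescence after 30 min; activity scaled between DMSO (0%) and medium-only (-100%), curves Hill-fitted.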
GPT2 inh = blocks human glutamate pyruvate transaminase 2; AID 1671188; Q8TD30; Recombinant GPT2, coupled pyruvate oxidase/HRP Amplex Red fluorescence; actives 0.25% (n = 100,000); Potency, µM (highest dose often 57.7 µM), for the others: at the top dose activity change, negative = inhibition, usual class: inhibitors; also: potency is read from the fitted curve at half-maximal effect; nearly all actives have a fitted effect of over 60% in size
Target sequence (Q8TD30 whole entry, looked up): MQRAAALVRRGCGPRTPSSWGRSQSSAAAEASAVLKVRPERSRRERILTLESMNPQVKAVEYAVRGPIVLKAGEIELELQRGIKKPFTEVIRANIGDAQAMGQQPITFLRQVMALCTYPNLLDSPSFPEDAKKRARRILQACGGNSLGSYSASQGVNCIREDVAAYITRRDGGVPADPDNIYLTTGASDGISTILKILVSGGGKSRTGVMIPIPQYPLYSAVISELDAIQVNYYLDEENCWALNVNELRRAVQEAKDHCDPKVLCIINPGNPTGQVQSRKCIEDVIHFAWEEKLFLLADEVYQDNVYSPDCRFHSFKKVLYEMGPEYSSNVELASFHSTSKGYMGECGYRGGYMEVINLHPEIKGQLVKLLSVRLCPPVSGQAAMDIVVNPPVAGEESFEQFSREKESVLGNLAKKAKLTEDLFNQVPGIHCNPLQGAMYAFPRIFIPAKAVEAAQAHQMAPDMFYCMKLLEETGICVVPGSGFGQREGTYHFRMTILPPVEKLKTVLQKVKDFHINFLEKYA
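Recombinant GPT2 (10ng/uL) with 250uM a-KG and 2mM L-alanine, 30 min at room temperature, in HEPES pH 7.5 buffer. Pyruvate detected by pyruvate oxidase/HRP/Amplex Red fluorescence after 30 min in the dark; AOA (50uM) as positive control.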
IP6K1 inhibitor = inhibitors of human IP6K1; Q92551; IP6K1 kinase, ADP-Glo luminescence, 2 h; stronger effect = lower value; activity change, % (series mostly up to about 58 µM); actives 0.81% (n = 140,000); AID 1645851; in the data active = activity change below about -25%
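ADP-Glo luminescence measures ADP made by human IP6K1 during a 2 h RT reaction with ATP/IP6 (mix at 1.3 mM/130 uM); top library doses 57.5 and 19.1 uM final.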
* marks the source's active call; other numbers are inactive results; i = inactive; ? = inconclusive; . = not tested or not shown; ! = repeats disagree; [ ] = dose if it differs, or a comment. This is a sample that favours compounds with a hit; in the whole collection about 0.9% have one here. Unless noted, calls follow the shape of the dose curve; as a rule, active = well fitted curve in the direction sought with a large enough effect; inconclusive = small, poorly fitted or top-dose-only effect, or another doubt; inactive = no such curve, though single readings can be large; an effect the other way counts as inactive or inconclusive. Unless noted, % is scaled to controls: 0 for no effect and ±100 for the full control effect.

SMILES	SNCA expr inhib	HEK293 viab	GPT2 inh	IP6K1 inhibitor
CC(=O)Oc1c(-c2ccc(NC(=O)c3ccco3)cc2)c(-c2cccc(F)c2)nn1-c1ccc(C)cc1	6%	0%	28µM*	16
CCC(c1cccs1)N1C(=O)[C@H]2CN(CCC(C)C)C[C@H]2C1=O (some centres undefined)	3.5µM*	?	i	1
COc1cccc([S+](=O)([O-])NC[C@@H]2CC[C@H]3C[C@@H]2C3(C)C)c1	7.1µM*	?	-10%[88.5 µM]	2
O=C(CCC1CCCC1)N1CCC(c2noc(COc3ccc(F)cc3)n2)C1 (centres undefined)	-18%	-2%	-8%	9
O=C1CCC2(CCCO2)CCN1Cc1c(F)cccc1F (centres undefined)	2%	-11%	i[11.5 µM]	13
Cc1nn2c(c1-c1ccccc1Oc1ccccc1)N(Cc1ccccc1O)CCC2	2µM*	?	-24%[88.5 µM]	15
C[C@@H]1CC[C@@]2(OC1)O[C@H]1C[C@H]3[C@@H]4CC[C@H]5C[C@@H](O)CC[C@]5(C)[C@H]4CC(=O)[C@]3(C)[C@H]1[C@@H]2C	-23%[2.29 µM]	17%[2.51 µM]	2.2µM*	5
Cc1nc(Nc2n[nH]c3c2CN(C(=O)NC(CN(C)C)c2ccccc2)C3(C)C)c2sccc2n1 (centres undefined)	.	7.5µM*	4%	-5
CN1CCN([C@@H]2[C@H](O)[C@H](CO)O[C@@H]2CN(Cc2ccc(Cl)cc2)Cc2cccc(Cl)c2)CC1	?	?	0%	-4
Cc1ccc(CN2C(=O)C(=O)c3cc(Br)cc(C)c32)cc1	22µM*	?	.	-9
CN(C)Cc1nnc(C2CC(NC(=O)c3ccc4scnc4c3)C2)n1C (centres undefined)	?	?	5.6µM*!	13
O=C(NC1CCN(c2ccc3nnc(C4CC4)n3n2)C1)c1ccc(C(F)(F)F)cc1 (centres undefined)	.	.	.	0
Nc1cc(C(F)(F)F)ccc1S	-16%[25.6 µM]	-2%[23.9 µM]	28µM*	-12
COc1ccccc1CN1CCCn2nc(C)c(-c3ccccc3C(N)=O)c21	3.5µM*	?	-13%[88.5 µM]	13
CCCNc1cc(N2CCC(CCC(=O)Nc3cccc(C)c3)CC2)ncn1	2µM*	-2%	?	-1
CC(=O)NC1(C)CN(c2ccc(OC(F)(F)F)cc2)C1	6%[87.6 µM]	4%[87.6 µM]	-9%[88.5 µM]	-4
O=c1[nH]sc2cc(Cl)ccc12	-29%[25.6 µM]	-18%[23.9 µM]	14µM*	-22
O=C(CSc1oc(-c2ccco2)nc1S(=O)(=O)c1ccc(Br)cc1)c1ccccc1	2%	4%	.	-28*
Cc1ccc(C(=O)N2CCN(c3nccc(Nc4ccccc4Cl)n3)CC2)cc1	-21%	?	i	15
COc1cccc(CC(=O)Nc2cccc(-c3nnc4n3CCCC4)c2)c1	9%	3%	-3%	37
O=c1c(-c2ccc(O)cc2)coc2cc(O[C@@H]3O[C@H](CO)[C@H](O)[C@H](O)[C@H]3O)ccc12	?	-17%	i	.
CCCNc1cc(N2CCC(CCC(=O)O)CC2)ncn1	1.1µM*	2%	i	2
O=c1c(O)c(-c2ccc(O)c(O)c2)oc2cc(O)ccc12	20%	18%	?	.
COc1cccc(-c2nn(-c3ccccc3)c(OC(C)=O)c2-c2ccc(NC(=O)C3CCCC3)cc2)c1	-4%	2%	7.1µM*	4
CC1CCCN(C(=O)c2cc(-c3ccc(C(F)(F)F)cc3)nc3c2cnn3C)C1 (centres undefined)	.	.	.	-8
SMILES	SNCA expr inhib	HEK293 viab	GPT2 inh	IP6K1 inhibitor
CCCCS(=O)(=O)c1oc(-c2ccc(F)cc2)nc1S(=O)(=O)c1ccccc1	?	14µM*	.	-13
COc1ccc(-c2nc3c(c(SCc4cc(C)ccc4C)n2)Cc2c(CO)cnc(C)c2O3)cc1	-1%	8%	.	-1
O=C(C1CCCN1C(=O)c1ccc(F)cc1)N1CCC(N2CCOCC2=O)CC1 (centres undefined)	4%	4%	i	6
CNc1nc(Nc2ccc(C(=O)N3CCOCC3)cc2OC)ncc1Cl	62%	2%	2%	-21
COCCN1CCOc2nc(-c3cc4ccccc4o3)ncc2C1=O	8.9µM*	-5%[87.6 µM]	-7%[88.5 µM]	-6
O=c1c(-c2cccs2)nc2cnc(N3CCNCC3)nc2n1Cc1cccs1	18µM*	?	.	.
CCOc1ccc(CCNC(=O)c2cn(C)c3ccc(S(=O)(=O)N4CCCCC4)cc3c2=O)cc1OCC	23%	-2%	.	-27*
COc1ccc(NC(=O)N2CCc3c(C(=O)Nc4ccc5c(c4)OCO5)cccc32)cc1	7.9µM*	18%	i	-6
O=C1Nc2ccc(-c3ccc4c(c3)OCO4)cc2C(=O)N2CC[C@H](NC(=O)N3CCOCC3)[C@@H]12	10%	3%	1%	-8
Oc1cc(O)cc(/C=C/c2ccc(O)c(O)c2)c1	?	-14%	6.3µM*	.
COC(=O)/C=C/C(=O)N(O)CCCCNCc1ccc(COC(=O)Nc2cccc3ccccc23)cc1	.	24µM*	i	-3
COc1cccc(-c2ccc(CN3CCCC(NC(=O)C(C)C)C3)cc2)c1 (centres undefined)	26%	-1%	4%	-5
CC(=O)NC1CCN(c2ccc3nnc(C)n3n2)CC1	.	.	.	5
CN(C)c1ccc(CN2CCC(c3nc4ccncc4[nH]3)C2)cc1 (centres undefined)	23%[87.6 µM]	-9%[87.6 µM]	-26%	12
CC(=O)c1ccc(NC(=O)CSc2nnc(-c3ccncc3)n2-c2ccccc2)cc1	-10%	1%	.	8
CC1=C[C@@H](CNCc2ccccc2)[C@H](C(C)C)C[C@H]1Cc1nc2c(C)cccc2[nH]1	?	35µM*	-2%[88.5 µM]	-9
COCCc1noc(CC2CCOC3(CCN(C(=O)c4ccc(OC)cc4)CC3)C2)n1 (centres undefined)	3%	7%	i	14
CCC(CC)C(=O)NC[C@@H]1C=C(C)[C@H](Cc2nc3ccccc3n2C)C[C@H]1C(C)C	?	?	i	5
CN(C)c1ccc(NC(=S)N[C@H]2CO[C@H]3[C@@H]2OC[C@H]3OC(=O)Nc2cccc3ccccc23)cc1	84%	-1%	8.9µM*	4
CCOc1cc(CNc2ccc(O)cc2)ccc1OCc1ccc(Cl)cc1	-2%	-26%	.	-17
Cc1nn2c(c1-c1ccccc1OCc1ccccc1)N(CC1CC1)CCC2	?	10µM*	-12%[88.5 µM]	15
Cc1cc(C)c(NC(=O)Cn2c(=O)n(Cc3ccc(C(=O)NCc4ccco4)cc3)c(=O)c3sccc32)c(C)c1	25µM*	?	.	10
CCOc1ccccc1CN1CCC([C@@H]2CNC[C@H]2CO)CC1	25µM*	8%[12.5 µM]	i	18
Cc1ccc(CC(=O)N2CCC(n3cc(-c4nc(C)no4)nn3)CC2)cc1	-20%	-12%	i	3
COc1ccc(NC(=O)c2cnc[nH]2)cc1	14µM*	-12%	.	-3
CN(C)CCCOc1nn(Cc2ccccc2)c2ccccc12	-2%[25.6 µM]	-5%	1.3µM*!	-1

High-throughput results: PubChem BioAssay, National Center for Advancing Translational Sciences (NCATS)
